Results published in PMC5540273 (PLoS ONE, 2017).
“And” between values parts separate entries of the source, which are not always exact repeats. Identical values can stand only once. Like-named read-outs stand apart in the source and are kept apart here.

Tests used:
AAK1 = settings: n = 1
ABL1-nonphosphorylated = settings: concentration: 1 μM, replicates: in singlicate; n = 1
ABL1-phosphorylated = settings: concentration: 1 μM, replicates: in singlicate; n = 1
ABL2 = settings: n = 1
ACVR1B = settings: concentration: 1 μM, replicates: in singlicate; n = 1
ACVR1 = settings: n = 1
ACVR2A = settings: concentration: 1 μM, replicates: in singlicate; n = 1
[1] = concentration: 1 μM,replicates: in singlicate, 1 µM
[2] = concentration: 1 μM, replicates: in singlicate
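Also: KINOMEscan kinase panel screen.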

CSc1nn2c(=O)cc(N3CCOCC3)nc2n1Cc1cccc(C(F)(F)F)c1C [GSK2363608]
%Inh (AAK1; [1]): 3% and 25%
%Inh (ABL1-nonphosphorylated): 0%
%Inh (ABL1-phosphorylated): 0%
%Inh (ABL2; [1]): 5% and 17%
%Inh (ACVR1B): 0%
%Inh (ACVR1; [1]): 0% and 14%
%Inh (ACVR2A): 0%

O=C(Nc1ccccc1)Nc1cccc(Oc2ccc3nccn3n2)c1
%Inh (AAK1; [2]): 0%
%Inh (ABL1-nonphosphorylated): 89%
%Inh (ABL1-phosphorylated): 6%
%Inh (ABL2; [2]): 31%
%Inh (ACVR1B): 0%
%Inh (ACVR1; [2]): 0%
%Inh (ACVR2A): 0%

Cl.Oc1ccc(-c2nc(-c3ccccc3)[nH]c2-c2ccncc2)cc1 [SB-428218]
%Inh (AAK1; [2]): 7%
%Inh (ABL1-nonphosphorylated): 72%
%Inh (ABL1-phosphorylated): 56%
%Inh (ABL2; [2]): 30%
%Inh (ACVR1B): 0%
%Inh (ACVR1; [2]): 7%
%Inh (ACVR2A): 0%

Cc1ccccc1-n1cnc2c(N)ncnc21 [SKF-97510]
%Inh (AAK1; [2]): 1%
%Inh (ABL1-nonphosphorylated): 100%
%Inh (ABL1-phosphorylated): 3%
%Inh (ABL2; [2]): 0%
%Inh (ACVR1B): 0%
%Inh (ACVR1; [2]): 10%
%Inh (ACVR2A): 0%

Cc1cc(-c2ccc3c(c2)CC[C@@H](N[C@@H](C)c2ccccc2)C3)cnc1N.Cl [GW412617]
%Inh (AAK1; [2]): 100%
%Inh (ABL1-nonphosphorylated): 8%
%Inh (ABL1-phosphorylated): 9%
%Inh (ABL2; [2]): 6%
%Inh (ACVR1B): 0%
%Inh (ACVR1; [2]): 34%
%Inh (ACVR2A): 0%

Cc1cc(N2Cc3ccccc3C2)nc(Nc2ccc(S(=O)(=O)N3CCOCC3)cc2)n1.Cl [GSK1669917]
%Inh (AAK1; [2]): 1%
%Inh (ABL1-nonphosphorylated): 0%
%Inh (ABL1-phosphorylated): 0%
%Inh (ABL2; [2]): 0%
%Inh (ACVR1B): 0%
%Inh (ACVR1; [2]): 2%
%Inh (ACVR2A): 0%

Fc1cccc(COc2nnc(-c3ccc4c(c3)CCO4)o2)c1
%Inh (AAK1; [2]): 26%
%Inh (ABL1-nonphosphorylated): 25%
%Inh (ABL1-phosphorylated): 0%
%Inh (ABL2; [2]): 22%
%Inh (ACVR1B): 0%
%Inh (ACVR1; [2]): 0%
%Inh (ACVR2A): 0%

COc1ccccc1-c1ccc2c(NC(=O)C3CC3)n[nH]c2n1 [SB-711239]
%Inh (AAK1; [2]): 9%
%Inh (ABL1-nonphosphorylated): 0%
%Inh (ABL1-phosphorylated): 88%
%Inh (ABL2; [2]): 0%
%Inh (ACVR1B): 18%
%Inh (ACVR1; [2]): 0%
%Inh (ACVR2A): 29%

Cc1cccc(-c2nc(Nc3ccncc3)c3ccccc3n2)n1 [GW855857]
%Inh (AAK1; [2]): 2%
%Inh (ABL1-nonphosphorylated): 39%
%Inh (ABL1-phosphorylated): 28%
%Inh (ABL2; [2]): 22%
%Inh (ACVR1B): 94.3%
%Inh (ACVR1; [2]): 15%
%Inh (ACVR2A): 24%

NC(=O)c1nnc2ccccc2c1N
%Inh (AAK1; [2]): 35%
%Inh (ABL1-nonphosphorylated): 25%
%Inh (ABL1-phosphorylated): 6%
%Inh (ABL2; [2]): 65%
%Inh (ACVR1B): 0%
%Inh (ACVR1; [2]): 0%
%Inh (ACVR2A): 22%

CCn1c(-c2cccnc2O)nc2cnccc21 [SB-736715]
%Inh (AAK1; [2]): 0%
%Inh (ABL1-nonphosphorylated): 43%
%Inh (ABL1-phosphorylated): 0%
%Inh (ABL2; [2]): 4%
%Inh (ACVR1B): 0%
%Inh (ACVR1; [2]): 0%
%Inh (ACVR2A): 0%

COc1ccc(Nc2nccc(-c3cccc(NC(=O)c4cc5cc(F)ccc5[nH]4)c3)n2)cc1 [GSK1229782]
%Inh (AAK1; [2]): 47%
%Inh (ABL1-nonphosphorylated): 85%
%Inh (ABL1-phosphorylated): 78%
%Inh (ABL2; [2]): 53%
%Inh (ACVR1B): 0%
%Inh (ACVR1; [2]): 9%
%Inh (ACVR2A): 13%

O=C(Nc1n[nH]c2nc(-c3nccs3)c(Br)cc12)C1CC1 [SB-742251]
%Inh (AAK1; [2]): 15%
%Inh (ABL1-nonphosphorylated): 0%
%Inh (ABL1-phosphorylated): 22%
%Inh (ABL2; [2]): 7%
%Inh (ACVR1B): 0%
%Inh (ACVR1; [2]): 6%
%Inh (ACVR2A): 0%

O=C(Nc1ccc2c(c1)OCO2)NC1CCN(c2ccnc(Nc3ccc(F)cc3)n2)C1 (stereo not drawn) [GSK1379724]
%Inh (AAK1; [2]): 12%
%Inh (ABL1-nonphosphorylated): 0%
%Inh (ABL1-phosphorylated): 0%
%Inh (ABL2; [2]): 9%
%Inh (ACVR1B): 0%
%Inh (ACVR1; [2]): 0%
%Inh (ACVR2A): 0%

Cn1cncc1-c1ccc2ncnc(Nc3ccc(OCc4ccccc4)cc3)c2c1 [GW320571]
%Inh (AAK1; [2]): 2%
%Inh (ABL1-nonphosphorylated): 0%
%Inh (ABL1-phosphorylated): 10%
%Inh (ABL2; [2]): 10%
%Inh (ACVR1B): 2%
%Inh (ACVR1; [2]): 22%
%Inh (ACVR2A): 16%

CC(=O)Nc1nc2cnc(Nc3cc(NC(=O)c4cccc(CCC#N)c4)ccc3C)nc2s1
%Inh (AAK1; [2]): 6%
%Inh (ABL1-nonphosphorylated): 94.8%
%Inh (ABL1-phosphorylated): 29%
%Inh (ABL2; [2]): 29%
%Inh (ACVR1B): 0%
%Inh (ACVR1; [2]): 0%
%Inh (ACVR2A): 0%

COC(=O)c1c(-c2ccccc2)c2cc(OC)ccc2c(=O)n1Cc1ccccc1
%Inh (AAK1; [2]): 22%
%Inh (ABL1-nonphosphorylated): 66%
%Inh (ABL1-phosphorylated): 0%
%Inh (ABL2; [2]): 12%
%Inh (ACVR1B): 0%
%Inh (ACVR1; [2]): 0%
%Inh (ACVR2A): 0%

Nc1ncnc2[nH]c(-c3ccccc3)nc12 [AH5015]
%Inh (AAK1; [2]): 0%
%Inh (ABL1-nonphosphorylated): 7%
%Inh (ABL1-phosphorylated): 44%
%Inh (ABL2; [2]): 19%
%Inh (ACVR1B): 0%
%Inh (ACVR1; [2]): 37%
%Inh (ACVR2A): 7%
